Where “and” joins values, the source holds several entries; their conditions need not be identical. Equal entries are not always repeated. Where two headings read alike, the source gives them in different places.
Experiments:
[1] = system: MERTK; conditions: concentration: 1 μM, replicates: in singlicate; n = 1
[2] = system: MET; conditions: concentration: 1 μM, replicates: in singlicate; n = 1
[3] = system: T1, MINK; conditions: concentration: 1 μM, replicates: in singlicate, n = 1
T1 construct: gene MINK1

[4] = system: MKK7; conditions: concentration: 1 μM, replicates: in singlicate, n = 1
[5] = system: MKNK1; conditions: concentration: 1 μM, replicates: in singlicate; n = 1
[6] = system: MKNK2; conditions: concentration: 1 μM, replicates: in singlicate, n = 1
[7] = system: T2, MLCK; conditions: concentration: 1 μM, replicates: in singlicate; n = 1
T2 construct: gene MYLK3

[8] = system: T3, MLK1; conditions: concentration: 1 μM, replicates: in singlicate; n = 1
T3 construct: gene MAP3K9

[9] = system: MLK2; conditions: concentration: 1 μM, replicates: in singlicate, n = 1
[10] = system: MLK3; conditions: concentration: 1 μM, replicates: in singlicate, n = 1
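Note: KINOMEscan kinase panel screen.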

Compound | %Inh [1] | %Inh [2] | %Inh [3] | %Inh [4] | %Inh [5] | %Inh [6] | %Inh [7] | %Inh [8] | %Inh [9] | %Inh [10] | %Inh ([3]; 1 µM) | %Inh ([4]; 1 µM) | %Inh ([6]; 1 µM) | %Inh ([9]; 1 µM) | %Inh ([10]; 1 µM)
Cn1cc(-c2ccc3c(c2)CCN3C(=O)Cc2cccc(C(F)(F)F)c2)c2c(N)ncnc21 [GSK2606414] | 43% | 0% | 0% | 0% | 0% | 1% | 12% | 0% | 27% | 8% | – | – | – | – | –
Cc1cccc(-c2nc(Nc3ccc4[nH]nnc4c3)c3ccccc3n2)n1 [GW867587] | 19% | 0% | 0% | 0% | 8% | 0% | 0% | 0% | 0% | 0% | – | – | – | – | –
CC(C)(C)c1ccc(-n2cnc3c(N)ncnc32)cc1 [SKF-97263] | 41% | 0% | 14% | 6% | 0% | 29% | 4% | 2% | 61% | 0% | – | – | – | – | –
Clc1cccc(-c2nc(Nc3ccncc3)c3ccccc3n2)c1 [GW873004] | 7% | 33% | 16% | 0% | 18% | 0% | 0% | 2% | 16% | 0% | – | – | – | – | –
CCC(CC)(CC)n1cnc2c(N)ncnc21 [SKF-97620] | 40% | 0% | 15% | 0% | 0% | 10% | 0% | 0% | 3% | 1% | – | – | – | – | –
O=C(Nc1ccccc1)Nc1ccc(Oc2ccc3nccn3n2)cc1 | 16% | 1% | 38% | 0% | 14% | 0% | 0% | 15% | 0% | 0% | – | – | – | – | –
FC(F)(F)c1ccc(-c2nn3ncccc3c2-c2ccnc(Nc3cccc(C(F)(F)F)c3)n2)cc1 [GW828205] | 1% | 21% | 12% | 0% | 0% | 0% | 0% | 4% | 0% | 0% | – | – | – | – | –
O=C(Nc1ccccc1F)NC1CCN(c2ccnc(Nc3ccc(F)cc3)n2)C1 (stereo not shown) [GSK1379722] | 6% | 0% | 0% | 0% | 7% | 23% | 10% | 0% | 0% | 9% | – | – | – | – | –
Fc1cccc(COc2ccc(Nc3ncnc4sc(-c5ccc[nH]5)cc34)cc2Cl)c1 [GW707818] | 10% | 0% | 16% | 8% | 12% | 2% | 0% | 7% | 0% | 2% | – | – | – | – | –
Fc1ccc(-c2ncn(CCCNCc3ccccc3)c2-c2ccncc2)cc1 | 35% | 0% | 3% | 10% | 28% | 0% | 0% | 4% | 0% | 0% | – | – | – | – | –
Cc1cc(N2CCC(NS(=O)(=O)c3ccc(F)cc3)CC2)nc(Nc2cccc(C#N)c2)n1.O=C(O)C(F)(F)F [GSK1653537] | 39% | 0% | 0% | 0% | 7% | 3% | 0% | 12% | 0% | 15% | – | – | – | – | –
Cl.Fc1ccccc1COc1ccc(Nc2ncnc3ccc(-c4nnc(C(F)(F)F)o4)cc23)cc1Cl [GW424170] | 10% | 0% | 0% | 0% | 0% | 0% | 0% | 0% | 0% | 3% | – | – | – | – | –
Nc1nc(-c2ccc3c(N)n[nH]c3c2)cc(N2CCCCC2)n1 [GSK2228768] | 0% | 0% | 0% | 0% | 0% | 23% | 0% | 0% | 0% | 0% | – | – | – | – | –
C[C@H]1CC[C@@H](C(=O)Nc2ccccc2)CN1c1cc(-c2ccc3c(N)n[nH]c3c2)nc(N)n1 [GSK2283293] | 11% | 100% | 17% | 0% | 0% | 3% | 0% | 0% | 0% | 0% | – | – | – | – | –
CS(=O)(=O)CCNCc1ccc(-c2ccc3ncnc(Nc4ccc(OCc5ccccc5)c(Cl)c4)c3c2)o1.Cl [GW574783] | 5% | 0% | 0% | 71% | 26% | 0% | 0% | 0% | 31% | 10% | – | – | – | – | –
FC(F)(F)c1ccc(-c2cc(-c3c[nH]nc3-c3ccccn3)ccn2)cc1 [GW599550] | 0% | 14% | 75% | 0% | 7% | 0% | 7% | 10% | 0% | 21% | – | – | – | – | –

Compound | %Inh [1] | %Inh [2] | %Inh [3] | %Inh [4] | %Inh [5] | %Inh [6] | %Inh [7] | %Inh [8] | %Inh [9] | %Inh [10] | %Inh ([3]; 1 µM) | %Inh ([4]; 1 µM) | %Inh ([6]; 1 µM) | %Inh ([9]; 1 µM) | %Inh ([10]; 1 µM)
Nc1nccc2scc(-c3ccc4c(c3)CCN4C(=O)Cc3cc(F)ccc3F)c12 [GSK2587663] | 0% | 0% | 18% | 0% | 0% | 4% | 4% | 0% | 0% | 15% | – | – | – | – | –
c1ccc(-c2ccc3c(-c4ccnc(Nc5ccc6c(c5)OCCO6)n4)cnn3n2)cc1 [GW818941] | 58% | 100% | 0% | 21% | 0% | 2% | 4% | 12% | 39% | 28% | – | – | – | – | –
Oc1ccc2ncnc(Nc3ccc(OCc4ccccc4)cc3)c2c1 [GI262866] | 34% | 5% | 0% | 0% | 0% | 15% | 0% | 0% | 24% | 0% | – | – | – | – | –
CCn1c(-c2ccncc2)nc2cnccc21 [SB-735216] | 0% | 1% | 19% | 5% | 5% | 33% | 0% | 8% | 0% | 0% | – | – | – | – | –
NC(=O)c1sc(-n2cnc3ccccc32)cc1OCc1ccccc1F [GSK1024306] | 32% | 20% | 1% | 0% | 10% | 0% | 0% | 9% | 0% | 7% | – | – | – | – | –
CN1CCC(n2cnc(-c3ccc(F)cc3)c2-c2ccnc(NC3CCNCC3)n2)CC1 [SB-229482] | 0% | 0% | 0% | 11% | 0% | 32% | 0% | 38% | 5% | 0% | – | – | – | – | –
COc1ccc(-c2nc3n(c2-c2ccncc2)CCC3)cc1 [SKF-104493] | 0% | 0% | – | – | 0% | – | 0% | 0% | – | – | 5% and 19% | 14% and 19% | 19% and 0% | 0% and 4% | 9% and 24%
Cc1ccc(C)c(NC(=O)NCCNc2ccnc(Nc3ccc(F)cc3)n2)c1 [GSK1379878] | 2% | 0% | 0% | 0% | 0% | 0% | 0% | 0% | 0% | 4% | – | – | – | – | –
Fc1ccc(Nc2nccc(-c3c(-c4ccc(Cl)cc4)nn4ncccc34)n2)cc1F [GW829058] | 0% | 3% | 14% | 23% | 0% | 2% | 9% | 2% | 12% | 4% | – | – | – | – | –
CSc1nn2c(=O)cc(N3CCOCC3)nc2n1Cc1cccc(Cl)c1Cl [GSK2347225] | 40% | 0% | 21% | 0% | 20% | 2% | 13% | 0% | 4% | 11% | – | – | – | – | –
CCc1nc(-c2cccc(C)c2)c(-c2ccnc(NC(=O)c3ccccc3)c2)s1 | 3% | 2% | 61% | 0% | 0% | 8% | 0% | 0% | 16% | 0% | – | – | – | – | –
COc1ccc(-c2oc3ncnc(N)c3c2-c2ccc(OC)cc2)cc1 [SB-589132] | 29% | 0% | 0% | 0% | 25% | 41% | 23% | 0% | 0% | 0% | – | – | – | – | –
CC(=O)Nc1n[nH]c2ncc(-c3ccccc3)cc12 [SB-548492] | 37% | 4% | 30% | 2% | 0% | 62% | 0% | 8% | 6% | 3% | – | – | – | – | –
Cn1ccc2ncnc(Oc3ccc(NC(=O)Nc4cccnc4)c(Cl)c3)c21 | 6% | 15% | 0% | 0% | 10% | 0% | 0% | 14% | 2% | 0% | – | – | – | – | –
O=C(CCO)NCCn1ccc2ncnc(Nc3ccc(Oc4cccc(C(F)(F)F)c4)c(Cl)c3)c21 | 0% | 0% | 0% | 0% | 0% | 12% | 0% | 0% | 0% | 0% | – | – | – | – | –

Reference: publication PMC5540273 (PLoS ONE, 2017)
